Screening results as filed in PubChem BioAssay.
Luciferase inh = inhibitors of firefly luciferase | P08659 | purified firefly luciferase, luminescence, 8 min | Potency, µM (doses to about 57.1 µM), inactives show top-dose activity change, negative = inhibition, usual class: inhibitors | actives 2.2% (n = 72,000); also: nearly all actives have a fitted effect of over 40% in size
Target sequence (P08659 whole entry, looked up): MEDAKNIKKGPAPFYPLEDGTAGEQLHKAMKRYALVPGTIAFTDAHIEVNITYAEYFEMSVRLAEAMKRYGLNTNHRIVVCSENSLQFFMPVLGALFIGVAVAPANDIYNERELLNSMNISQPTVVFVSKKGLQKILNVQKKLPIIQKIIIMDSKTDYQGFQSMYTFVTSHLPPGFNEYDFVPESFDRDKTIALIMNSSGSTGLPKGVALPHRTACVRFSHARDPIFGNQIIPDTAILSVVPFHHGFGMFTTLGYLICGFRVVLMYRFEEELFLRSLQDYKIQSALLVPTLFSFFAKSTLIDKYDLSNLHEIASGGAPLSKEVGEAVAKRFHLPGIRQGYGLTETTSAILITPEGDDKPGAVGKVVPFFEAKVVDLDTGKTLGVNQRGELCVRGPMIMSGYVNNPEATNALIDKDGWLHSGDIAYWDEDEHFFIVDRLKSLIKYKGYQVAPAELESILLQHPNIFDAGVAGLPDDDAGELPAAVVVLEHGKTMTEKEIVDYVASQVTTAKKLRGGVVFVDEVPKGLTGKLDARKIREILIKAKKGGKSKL
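Inhibition of light generation by firefly luciferase from ATP and luciferin was profiled with concentration-response curves per sample, ATP held at 10 uM within the enzyme's linear range. Plates were read by luminescence after an 8-minute ambient incubation.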
p53ts 32C tox = cytotoxicity in p53ts cells at permissive temperature | actives 0.93% (n = 130,000) | AID 924 | H1299-p53A138V at 32C, ATP luminescence viability, 24 h | Potency, µM (top dose mostly 46.1 µM), for the others: at the highest dose activity change, negative = cytotoxicity, usual class: cytotoxic;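 also: 0% = DMSO and -100% = full killing by reference compound; nearly all actives have a fitted effect of over 55% in size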
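H1299-p53 A138V cells (temperature-sensitive p53) exposed 24 h to up to 46 uM compound at 32C, where p53 is wild-type in conformation. Viability read as ATP luminescence and normalised to DMSO and 100 uM tamoxifen. AC50 fitted with the Hill equation.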
p53ts 39C tox = cytotoxicity in p53ts cells at nonpermissive temperature | H1299-p53A138V viability at 39C, ATP luminescence, 24 h | Potency, µM (titrated, usually from 46.1 µM), without a hit: at the highest dose activity change, negative = cell killing, usual class: cytotoxic | actives 1.5% (n = 130,000); also: nearly all actives have a fitted effect of over 55% in size
Active calls of the source: *; ? = inconclusive; / = not tested or not shown; [ ] = another dose, or the depositor's remark. Sampled rows, rich in hits. Any-hit rate of the full collection: about 2.6%. Calls follow the shape of the dose curve; as a rule, active = well fitted curve in the direction sought with a large enough effect; inconclusive = small, poorly fitted or top-dose-only effect, or another doubt; inactive = no such curve, though single readings can be large; an effect the other way counts as inactive or inconclusive. Unless noted, % is scaled to controls: 0 for no effect and ±100 for the full control effect; potency is read from the fitted curve at half-maximal effect.

SMILES	Luciferase inh	p53ts 32C tox	p53ts 39C tox
Cc1ccc(N(CC(=O)Nc2cc(C)ccc2C)S(=O)(=O)c2c(C)noc2C)cc1	/	3%	-8%
O=C(Nc1ccc(N2CCCCC2)c(Cl)c1)c1ncn[nH]1	10µM*	?	?
COc1ccc(Cl)cc1NC(=O)CCCS(=O)(=O)c1nc(-c2ccc(OC)c(OC)c2)cc(C(F)(F)F)n1	/	?	3.2µM*
COc1ccccc1Nc1nc(C)cc(=O)[nH]1	0%	2%	15%
CCCCNC(=O)CSc1nc2ccccc2nc1Cc1ccc(C)cc1	/	-1%	-12%
CCCCOc1ccccc1C1CC(=O)Nc2ccc3ccccc3c21 (centres undefined)	/	19%	?
Cc1ccccc1OCCCN1C(=O)C(=O)c2cccc(C)c21	-28%	-19%	-19%
Cc1cccc(NC(=O)CN2C(=O)CCc3ccccc32)c1C	/	1%	-12%
Cc1noc(C)c1C(=O)N1CCC2(CCCN(C(=O)Nc3cccc(F)c3)C2)CC1	1%[11.4 µM]	-11%	4%
CCCc1cc(=O)[nH]c(SCC(=O)N(C)CC(=O)Nc2ccccc2CC)n1	-1%	1%	-5%
Cc1ccc(-c2n[nH]c3c2C(c2cccc(O)c2)N(c2ccc(C(=O)O)cc2)C3=O)cc1 (centres undefined)	/	-19%	-1%
Cc1ccc(N2C(=O)c3n[nH]c(C)c3C2c2ccco2)cc1 (centres undefined)	16µM*	?	?
CCOC(=O)c1ccc(NC(=O)c2cc(=O)c3ccc(C)c(C)c3o2)cc1	/	?	20µM*
COc1ccc(NC(=O)C2CCC(=O)N2)cc1 (centres undefined)	3%	4%	14%
Cc1ccc(C)c(Cn2c3ccccc3c3cnn(CC(=O)NC(C)CCc4ccccc4)c(=O)c32)c1 (centres undefined)	/	-27%	5µM*
Cn1nc(C(=O)N2CCN(c3ccccc3F)CC2)c2c1-c1ccccc1SC2	/	5%	-16%
CCCN(CCC)CCNC(=O)C1CCN(c2nc3ccc(CC)cc3s2)CC1	/	13µM*	?
COCCCNC(=O)c1ccc2c(c1)nc(C)n2-c1cccc(C)c1	/	2%	-13%
Cc1nc(-c2ccccc2)sc1-c1ccc(SCC(=O)Nc2ccccc2)nn1	/	-2%	-22%
COc1cccc(C(=O)NCCn2ccc3ccccc32)c1	0%	?	?
COc1cc(NC(=O)c2cc(C)nc3c2c(C)nn3-c2ccccc2Cl)cc(OC)c1	/	-15%	-28%
Cc1ccc(CN2CCc3nc(N4CCN(c5ccccc5F)CC4)ncc3C2)s1	/	-13%	-19%
COc1ccc2c3c(ccc2c1)N[C@H](C(=O)O)CC3	3.2µM*	?	?
CC(=O)N1CCC(N(Cc2ccco2)C(=O)Nc2ccc(C)c(Cl)c2)CC1	/	1%	/
CCN(Cc1ccccc1)C(=O)Nc1ccc2c(c1)N(C)C(=O)c1ccccc1S2	/	6%	42%
SMILES	Luciferase inh	p53ts 32C tox	p53ts 39C tox
COc1ccc(CNC(=O)CCC2N=C3c4ccccc4N=C(SCC(=O)NCCc4ccc(OC)c(OC)c4)N3C2=O)cc1 (centres undefined)	/	6%	1%
CCOC(=O)c1cnc(-n2nc(C)cc2C)nc1N1CCOCC1	1%	-8%	18%
CC(=O)c1c(C)[nH]c(C(=O)Nc2ccc(C)cn2)c1C	2.5µM*	2.5µM*	5µM*
CCN(CC)S(=O)(=O)c1ccc2c(c1)N(CC(=O)Nc1ccc(C)cc1C)C(=O)C1CCCN21 (centres undefined)	/	7%	5%
Cc1ccn2c(Nc3ccc(C(C)C)cc3)c(-c3cccnc3)nc2c1	/	-1%	25µM*
Cc1cnc(C(=O)Nc2ccc(F)c(F)c2)cn1	-2%	-7%	-6%
Cc1ccc(C)c(N2CCN(c3cc(C)nc4c(-c5ccc(Cl)cc5)c(C)nn34)CC2)c1	/	3%	-12%
CCN(C(=O)c1cn(-c2cccc(OC)c2)c(=O)c2ccccc12)c1ccccc1C	/	-2%	-14%
Nc1ncnc2c1ncn2[C@@H]1O[C@H](CO)[C@@H](O)[C@H]1O	-1%[25.5 µM]	13%	13%
COc1cccc(NC(=O)c2oc3ccccc3c2NC(=O)c2ccc(OC(C)C)cc2)c1	/	?	10µM*
COC(=O)c1c(SCC(=O)Nc2cccc(Cl)c2C)[nH]c2ccccc2c1=O	/	0%	?
COc1ccc(N2CCN(c3oc(/C=C/c4ccc(F)cc4)nc3C#N)CC2)cc1	/	2%	-9%
CCOCCOC(=O)COc1ccc(N2C(=O)c3ccccc3C2=O)cc1	16µM*	-7%	8%
COc1ccc(NC(=O)c2sc3nc4c(cc3c2N)CCCCCC4)cc1OC	/	-17%	-27%
Cc1conc1NC(c1cccs1)c1ccc2cccnc2c1O (centres undefined)	0%	13µM*	?
COc1cc2cc(C(=O)Nc3ccccc3)c(N)nc2cc1OC	10µM*	?	-10%
CCC(C(=O)O)n1ccc2cc(S(=O)(=O)N3CCCCC3)ccc21 (centres undefined)	/	7%	-12%
COc1ccc(Nc2cc(C)c3cc(NC(=O)COc4cccc(C)c4)ccc3n2)cc1	/	4%	/
CC(=O)c1cccc(NC(=O)NCCS(C)=O)c1 (centres undefined)	0%	-8%	5%
CCOC(=O)c1cc(NC(=O)c2cnccn2)cc(C(=O)OCC)c1	-1%	-4%	-2%
Cc1ccc2nc(-c3ccc(Cl)c(NC(=O)c4ccc5c(c4)OCCO5)c3)oc2c1	/	-15%	31%
Cc1ccc2nc(NC(=O)COC(=O)c3ccco3)sc2c1	-14%	-11%	-19%
Cc1nn2cc(-c3ccc(N)cc3)nc2s1	?	-27%	?
O=C(Nc1cccnc1)c1cc(-c2ccc3c(c2)OCO3)on1	0.79µM*	?	-29%
COc1ccc(C(=O)Nc2ccc3oc(-c4cc(Cl)ccc4Cl)nc3c2)cc1Br	/	?	10µM*
CCCCCCCCCCCCC/C=C\[C@@H](O)[C@H](CO)NC(C)=O	?	25%	32µM*
